# In paper PMC5540273 (PLoS ONE, 2017):
# Legend:
# Conditions in all cases: concentration: 1 μM, replicates: in singlicate; n = 1
# STK36 = tested on: STK36
# STK39 = tested on: STK39
# SYK = tested on: SYK
# SgK110 = tested on: SgK110
# TAK1 = tested on: T1, TAK1
# T1 construct: gene MAP3K7
# TAOK1 = tested on: TAOK1
# TAOK2 = tested on: TAOK2
# TAOK3 = tested on: TAOK3
# TBK1 = tested on: TBK1
# TEC = tested on: TEC
# TESK1 = tested on: TESK1
# TGFBR1 = tested on: TGFBR1
# TGFBR2 = tested on: TGFBR2
# TIE1 = tested on: TIE1
# TIE2 = tested on: T2, TIE2
# T2 construct: gene TEK
# TLK1 = tested on: TLK1
# TLK2 = tested on: TLK2
# TNIK = tested on: TNIK
# TNK1 = tested on: TNK1
# TNK2 = tested on: TNK2
# 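Further: KINOMEscan kinase panel screen.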
SMILES,%Inh (STK36) [%],%Inh (STK39) [%],%Inh (SYK) [%],%Inh (SgK110) [%],%Inh (TAK1) [%],%Inh (TAOK1) [%],%Inh (TAOK2) [%],%Inh (TAOK3) [%],%Inh (TBK1) [%],%Inh (TEC) [%],%Inh (TESK1) [%],%Inh (TGFBR1) [%],%Inh (TGFBR2) [%],%Inh (TIE1) [%],%Inh (TIE2) [%],%Inh (TLK1) [%],%Inh (TLK2) [%],%Inh (TNIK) [%],%Inh (TNK1) [%],%Inh (TNK2) [%]
Cc1nn2c(=O)cc(N3CCO[C@H](C)C3)nc2n1Cc1cccc(Cl)c1Cl [GSK2373693],0,5,19,0,0,0,0,3,0,2,20,0,8,15,2,0,0,0,0,10
Nc1ncc(-c2cn[nH]c2)c2scc(-c3ccc4c(c3)CCN4C(=O)Cc3ccccc3)c12 [GSK2593067],0,0,25,0,0,0,0,0,1,4,59,0,0,97.4,83,0,0,69,45,79
Cl.N#CCc1ccc(Nc2nccc(Nc3ccc(Oc4ccccc4)cc3)n2)cc1 [GW639905],0,10,5,6,0,0,7,0,6,75,56,0,8,2,9,0,0,0,59,26
O=C(Nc1n[nH]c2nc(-c3ccccc3O)ccc12)C1CC1 [SB-711880],0,0,0,0,9,9,0,0,27,63,0,0,0,16,0,22,0,79,20,0
O=C(Nc1n[nH]c2nc(-c3ccccc3)ccc12)C1CC1 [SB-708999],8,0,0,0,0,40,0,7,8,0,17,0,0,15,3,0,0,79,0,2
COc1cccc(NC(=O)NCCNc2ccnc(Nc3ccc(F)cc3)n2)c1 [GSK1379879],0,1,20,0,0,0,0,0,13,0,40,26,0,1,0,0,0,0,0,9
Nc1ncnc2scc(-c3ccc(NC(=O)Cc4cc(F)ccc4F)cc3)c12.O=C(O)C(F)(F)F [SB-731254-M],0,8,0,11,22,11,3,0,30,1,51,4,20,98.7,77,11,1,27,44,2
CCNc1nccc(-c2c(-c3ccc(F)cc3)ncn2C2CCN(C)CC2)n1,25,0,0,0,0,0,0,0,1,14,0,0,0,100,0,17,0,24,0,0
N#Cc1cnc2cc(-c3cnc(CNCCN4CCOCC4)s3)ccc2c1Nc1ccc(Oc2ccccc2)cc1 [GW664114],7,0,82,0,12,0,0,0,34,88,6,6,0,11,6,21,11,92.9,99,94.6
CN(c1ccc(NC(=O)N2CCN(CCCN3CCOCC3)CC2)cc1)c1ccnc(Nc2ccc(CS(C)(=O)=O)cc2)n1.Cl [GW830899],5,0,15,0,0,0,0,0,53,0,9,6,59,0,16,2,0,15,41,12
COc1ccc(C)c(Nc2ccnc(Nc3ccc(-c4cnc[nH]4)cc3)n2)c1.Cl [GW784041],36,0,16,0,0,0,3,0,49,7,21,39,34,0,36,0,0,9,44,36
Cc1ccc(Nc2ccnc(Nc3ccc(C)c(F)c3)n2)cc1O.Cl [GW582868],7,18,56,0,0,0,0,0,16,7,0,0,83,47,0,0,0,0,0,29
CN(c1ccc2c(c1)nc(NCc1ccccc1)n2C)c1ccnc(Nc2ccc(CS(C)(=O)=O)cc2)n1.Cl [GW811603],0,7,69,0,46,0,0,0,4,0,0,30,5,88,82,0,0,24,25,0
CN(c1ccc(F)c(NC(=O)c2cccc(OC(C)(C)C#N)c2Cl)c1)c1ccc2nc(NC(=O)C3CC3)sc2n1,3,12,0,0,19,49,0,0,7,6,6,3,0,67,0,2,0,95.6,42,0
Cl.Cl.NCC(NC(=O)c1cc(-c2cccnc2)c(-c2ccnc3[nH]ccc23)s1)c1ccccc1 (stereo not shown) [GSK1323434],0,64,18,0,45,29,0,0,2,27,19,22,27,19,0,14,0,77,0,16
COC(=O)Nc1nc2cc(Oc3ccc(NC(=O)Nc4cccc(SC)c4)cc3)ccc2[nH]1.Cl [GW697999],8,0,23,0,36,0,0,0,0,5,3,25,0,96.5,93.2,0,0,0,4,10
COc1cccc(-c2nc(-c3ccccc3)[nH]c2-c2ccncc2)c1 [SB-610250],30,19,23,20,0,0,0,0,0,4,22,17,5,0,0,0,0,0,0,8
Nc1ncc(-c2ccc3nccc(-c4ccncc4)c3c2)cc1S(=O)(=O)N1CCCCC1 [GSK1693850],0,0,29,0,14,3,0,5,6,0,20,0,0,4,0,37,0,10,0,9
CN(C)CCNS(=O)(=O)c1ccc(-c2ccnc3[nH]ccc23)cc1 [GSK977620],0,5,31,0,1,3,0,0,0,0,74,0,0,32,0,7,7,0,0,7
COc1cc(Nc2nccc(N3CCC(NS(=O)(=O)c4ccc(NC(C)=O)cc4)CC3)n2)cc(OC)c1OC [GSK1379825],62,0,37,0,0,0,0,0,26,0,71,61,0,63,63,0,0,22,6,76
CN1CCN(Cc2ccc(NC(=O)Nc3ccc(N(C)c4ccnc(Nc5ccc(CS(C)(=O)=O)cc5)n4)cc3)cc2)CC1.Cl [GW827654],49,36,84,0,89,13,0,0,30,9,0,25,81,96.9,80,25,0,90.9,20,97.7

SMILES,%Inh (STK36) [%],%Inh (STK39) [%],%Inh (SYK) [%],%Inh (SgK110) [%],%Inh (TAK1) [%],%Inh (TAOK1) [%],%Inh (TAOK2) [%],%Inh (TAOK3) [%],%Inh (TBK1) [%],%Inh (TEC) [%],%Inh (TESK1) [%],%Inh (TGFBR1) [%],%Inh (TGFBR2) [%],%Inh (TIE1) [%],%Inh (TIE2) [%],%Inh (TLK1) [%],%Inh (TLK2) [%],%Inh (TNIK) [%],%Inh (TNK1) [%],%Inh (TNK2) [%]
Fc1cc(Cl)ccc1Nc1ccnc2cc(-c3ccc(CN4CCSCC4)o3)ccc12 [GW560106],0,4,51,0,0,0,0,0,6,0,17,0,71,1,6,0,0,47,87,75
O=C(Nc1c(F)cccc1F)c1cc(C(=O)c2ccccc2F)c[nH]1 [GSK1326180],0,0,22,0,0,0,0,0,3,7,10,0,6,0,0,0,0,20,8,8
c1ccc(Oc2ccc(Nc3ccnc4cc(-c5ccc(CN6CCCCC6)o5)ccc34)cc2)nc1 [GW567143],0,0,0,0,0,0,0,0,0,41,16,0,0,23,0,0,0,14,56,36
CN(c1ccc(NC(=O)Nc2cccc(Cl)c2)cc1)c1ccnc(N)n1.Cl [GW830707],0,0,2,0,19,0,8,0,0,0,4,71,0,86,19,0,5,0,28,3
N#CC1(c2cccc(C(=O)Nc3cccc(Oc4ccc5nc(NC(=O)C6CC6)sc5n4)c3)c2)CC1,0,0,22,17,0,0,28,0,15,0,9,0,0,73,37,0,0,53,76,0
Cc1ccc(-c2ccc3occ(-c4ccc(S(C)=O)cc4)c3c2)nn1 (stereo not shown),0,0,5,0,0,0,0,0,47,0,0,0,18,0,15,0,38,0,0,0
Cn1cc(-c2ccc3c(c2)CCN3C(=O)Cc2cc(F)cc(F)c2F)c2c(N)ncnc21 [GSK2634140],0,0,41,0,48,0,0,0,17,0,22,10,0,76,52,3,0,5,8,7
CCOc1nccc(-c2c(-c3ccc(F)cc3)ncn2C2CCNCC2)n1 [SB-249175],24,74,32,0,34,100,0,73,23,10,12,19,11,23,19,0,15,49,21,0
COC(=O)Nc1nc2ccc(Oc3ccc(CC(=O)Nc4cc(C(F)(F)F)ccc4F)cc3)cc2[nH]1 [GW680903],7,0,0,0,0,0,0,0,4,0,17,17,0,94,36,14,0,0,0,17
CSc1ccc(NC2=C(c3ccc(Cl)cc3)C(=O)NC2=O)cc1 [SB-317658],15,0,3,0,39,18,0,0,0,0,20,38,23,42,17,8,18,0,41,0
Cl.O=C(Nc1ccc(Oc2ccc3[nH]c(NC(=O)c4ccco4)nc3c2)cc1)Nc1cc(C(F)(F)F)ccc1F [GW683134],0,12,31,0,89,0,0,0,0,13,36,0,0,100,99.8,0,3,0,56,8
Nc1cccc(-c2ccc3c(N)n[nH]c3c2)c1 [GSK2193613],0,0,22,0,0,69,4,29,0,0,29,0,0,6,0,3,0,93.2,0,13
Fc1cc(Cl)ccc1Nc1ccnc2cc(-c3ccc(CN4CCOCC4)o3)ccc12 [GW560109],0,10,16,3,0,0,0,0,0,76,13,0,83,13,8,0,0,53,81,82
CC(C)c1nc(-c2cccc(NS(=O)(=O)c3c(F)cccc3F)c2)c(-c2ccnc(Nc3ccc(N4CCOCC4)nc3)n2)s1.Cl [GSK1723980],100,10,69,0,81,0,0,0,18,80,100,93.1,92.4,92.5,97.2,16,0,12,100,98.5
CS(=O)(=O)c1cccc(CNc2nc(Nc3ccc4c(c3)CCC(=O)N4)ncc2C(F)(F)F)c1,0,0,75,0,68,0,21,0,89,0,0,2,0,57,30,0,0,90.1,73,0
NCCC(NC(=O)c1cc(Br)c(-c2ccnc3[nH]ccc23)s1)c1ccccc1.O=C(O)C(F)(F)F.O=C(O)C(F)(F)F (stereo not shown) [GSK1307810],0,5,18,70,51,48,10,0,5,0,6,3,0,73,0,23,0,52,0,9
Cc1ccc(O)cc1Nc1ccnc2cc(-c3ccc(CN4CCCCC4)o3)ccc12 [GW557777],0,0,69,0,35,0,0,0,0,21,0,47,98,61,57,23,5,24,0,26
COc1cccc(CC(=O)N2CCc3cc(-c4cn(C)c5ncnc(N)c45)ccc32)c1 [GSK2608899],17,22,26,0,43,2,0,3,25,19,21,0,6,82,42,15,0,81,0,0
Cc1cc(-c2ccnc(Nc3cccc(C#N)c3)n2)cc(C)c1O [GSK1440913],38,8,83,0,54,77,22,42,35,19,47,0,0,74,0,16,0,68,0,18
COC(=O)Nc1nc2ccc(Oc3ccc(NC(=O)Nc4cc(C(F)(F)F)ccc4F)cc3)cc2[nH]1.Cl [GW654607],0,13,29,55,94.7,0,0,6,0,0,0,0,7,97.7,99.7,7,4,5,48,12
